We go through nine molecules from PubChem BioAssay.

Active and inactive are the calls of the source. Unless noted, no stated cut-off is given here; in the data, active means inhibition above about 42%; inactive means the rest.

Assay [1] is described as follows: StAR promoter reporter inhibitors, counter-screen for LRH-1 inverse agonist project, cell-based, luminescence, high throughput (AID 651611; in the data active means inhibition above about 28%). The settings on record: StAR promoter luciferase reporter counterscreen, at 3.6 µM, stronger effect = higher value.
The target of assay [2] is Nuclear receptor subfamily 5 group A member 2 (Homo sapiens) (UniProt O00482). Put plainly: NR5A2 activity suppression in reporter cells – cell-based, luminescence, confirmation (AID 651613).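 Further: HEK293T cells co-transfected with LRH-1 and StAR promoter luciferase reporter; 0% = vehicle wells and 100% = parental cells lacking receptor.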 The settings on record: cell-based LRH-1 luciferase reporter, inverse agonism; at 3.6 µM; stronger effect = higher value.
Sequence of Nuclear receptor subfamily 5 group A member 2 (Homo sapiens) (O00482 whole entry, looked up): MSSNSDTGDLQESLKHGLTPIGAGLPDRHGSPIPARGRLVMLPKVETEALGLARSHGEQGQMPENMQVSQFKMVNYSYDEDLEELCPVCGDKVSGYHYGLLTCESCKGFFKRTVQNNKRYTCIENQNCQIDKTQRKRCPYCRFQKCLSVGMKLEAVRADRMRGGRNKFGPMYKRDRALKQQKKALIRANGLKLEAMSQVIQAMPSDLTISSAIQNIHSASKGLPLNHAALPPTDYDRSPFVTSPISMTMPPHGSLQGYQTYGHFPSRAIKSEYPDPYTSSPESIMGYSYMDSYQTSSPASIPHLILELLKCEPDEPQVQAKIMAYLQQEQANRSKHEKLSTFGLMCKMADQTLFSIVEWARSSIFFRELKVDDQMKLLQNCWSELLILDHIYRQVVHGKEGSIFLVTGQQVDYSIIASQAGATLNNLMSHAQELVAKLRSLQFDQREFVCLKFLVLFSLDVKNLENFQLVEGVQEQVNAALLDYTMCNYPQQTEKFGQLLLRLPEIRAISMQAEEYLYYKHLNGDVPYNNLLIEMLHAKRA
For assay [3], the target named is Steroidogenic factor 1 (Homo sapiens) (UniProt Q13285). Kind of assay: inverse agonism at SF1 nuclear receptor – cell-based, luminescence, high throughput, counter-screen for LRH-1 inverse agonist project (AID 651614; in the data active means inhibition above about 44%;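 further: cells cotransfected with StAR promoter reporter and SF1 expression vector; 0% = vehicle on cells with receptor and 100% = vehicle on cells lacking receptor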). The settings on record: cell-based SF1 luciferase reporter, at 3.6 µM, stronger effect = higher value.
Sequence of Steroidogenic factor 1 (Homo sapiens) (Q13285 whole entry, looked up, the tested form may be a part): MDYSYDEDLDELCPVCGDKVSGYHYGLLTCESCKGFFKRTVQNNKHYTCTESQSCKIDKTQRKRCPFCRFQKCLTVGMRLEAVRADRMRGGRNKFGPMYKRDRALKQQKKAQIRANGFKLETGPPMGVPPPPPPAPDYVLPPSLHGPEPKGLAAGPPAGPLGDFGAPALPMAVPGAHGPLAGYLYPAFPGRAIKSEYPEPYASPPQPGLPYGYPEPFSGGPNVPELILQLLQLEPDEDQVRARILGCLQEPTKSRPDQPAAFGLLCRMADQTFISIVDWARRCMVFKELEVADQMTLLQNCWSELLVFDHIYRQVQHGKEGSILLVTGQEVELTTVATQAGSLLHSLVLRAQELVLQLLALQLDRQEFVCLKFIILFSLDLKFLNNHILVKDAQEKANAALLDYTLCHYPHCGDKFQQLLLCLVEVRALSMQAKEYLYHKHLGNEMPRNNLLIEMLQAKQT
A short description of assay [4]: compounds suppressing VP16-driven luciferase signal – cell-based, luminescence, high throughput, counter-screen for LRH-1 inverse agonist project (AID 651615; in the data active means inhibition above about 33%). The settings on record: Gal4-VP16 luciferase reporter cells, at 3.6 µM, stronger effect = higher value.

Take `Cc1ccc(NC(=O)CN2C(=O)NC(C)(CC(C)C)C2=O)c(Br)c1` (stereo unspecified): the inhibition in assay [1] is 15.9% (inactive); in assay [2], 55.1% (active); in assay [3], 61.6% (active); in assay [4] it was -6.87% (inactive).
The corresponding values for `CC(=O)N1CCN(c2ccc(NC(=O)c3ccc([N+](=O)[O-])o3)cc2Cl)CC1` are 22.9% (inactive), 60% (active), 65.1% (active) and -26.3% (inactive).
As to `CC(NC(=O)CCl)c1ccc(Cl)c(Cl)c1` (stereo unspecified), the inhibition in assay [1] is 32.8% (active); in assay [2] it was 69.4% (active); in assay [3] it was 67.3% (active); in assay [4] it was -15.3% (inactive).
Consider `CCc1ccccc1NC(=O)CSc1nnc(Cn2nnc3ccccc32)n1C`, for which the inhibition in assay [1] was 5.04% (inactive); in assay [2] it was 53% (active); in assay [3], 48.2% (active); in assay [4], -5.32% (inactive).
For `CC(=O)Oc1ccc2oc(=O)c3c(c2c1)CCCN3C(=O)CN1CCN(c2ncccn2)CC1`, the inhibition is 12.8% (inactive) in assay [1], 58% (active) in assay [2], 66.4% (active) in assay [3] and -13.8% (inactive) in assay [4].
On to `COc1cc(C2CC(=O)c3c([nH]c(C(=O)OCCOC(C)C)c3C)C2)cc(OC)c1OC` (stereo unspecified), for which the inhibition in assay [1] is 24.2% (inactive); in assay [2], 40% (inactive); in assay [3], 56.8% (active); in assay [4] it was 43.3% (active).
The corresponding values for `CCOC(=O)C1CCN(Cc2cc(Cl)c3ccccc3c2O)CC1` are 1.44% (inactive), 10.1% (inactive), 32.9% (inactive) and 2.83% (inactive).
`Cc1ccc(SCC(=O)Nc2ccc(N3CCOCC3)cc2)cc1C`: the inhibition in assay [1] is -0.13% (inactive); in assay [2], 51.6% (active); in assay [3] it was 47.2% (active); in assay [4], -10.5% (inactive).
`Cc1ccc(C)c(NC(=O)CSc2nnc(-c3n[nH]c4ccccc34)o2)c1`: the inhibition was 10.3% (inactive) in assay [1], 58.9% (active) in assay [2], 50.4% (active) in assay [3] and 5.08% (inactive) in assay [4].
